Measured values reported in PubChem BioAssay AID1159580 (chemical genetic matrix, 2015).
Several values for one entry are separate records, joined by “and”; a condition that tells them apart may be missing. Equal entries are not always repeated. Among all 5,500 compounds or so, about 2,000 (36%) were called active. Not shown: some 18% with an inconclusive outcome. Cut-off read from the data, not from the text of the source: active = normalized growth mostly below about 0.91 (no sharp cut-off); inconclusive = no clear call, values can overlap the other calls; inactive = mostly above about 0.92. The list shows a part of the results.

Assay: chemical genetic growth profiling, strain panel (AID 1159580);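 note: tested at 20 µM; growth read once vehicle control cultures reached saturation at 30 °C; 1 = growth at the plate median or of vehicle wells; lower values mean less growth of the strain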
Settings: S. cerevisiae deletion strains, growth OD

Measured: normalized growth

COc1ccc(C(=O)N2CCCC2=O)cc1
inactive: locus YAL013W, strain DEP1, hits give low values 0.971 | locus YAL021C, strain ccr4, hits give low values 0.981 | locus YAL026C, strain drs2, hits give low values 0.976 | locus YAL030W, strain snc1, hits give low values 0.956 | locus YAL040C, strain CLN3, hits give low values 1.01 | locus YBL061C, strain skt5, hits give low values 0.962 | locus YBR009C, strain hhf1, hits give low values 0.969 | locus YBR021W, strain FUR4, hits give low values 1.05 | locus YBR023C, strain chs3, hits give low values 0.967 | locus YBR171W, strain sec66, hits give low values 0.96 | locus YBR229C, strain ROT2, hits give low values 0.953 | locus YBR231C, strain swc5, hits give low values 0.967 | locus YBR279W, strain paf1, hits give low values 0.987 | locus YCL011C, strain gbp2, hits give low values 0.946 | locus YCL016C, strain dcc1, hits give low values 0.976 | locus YCL029C, strain bik1, hits give low values 0.983 | locus YCL061C, strain MRC1, hits give low values 0.974 | locus YCL069W, strain vba3, hits give low values 0.985 | locus YCR088W, strain abp1, hits give low values 0.981 | locus YDL005C, strain med2, hits give low values 0.974 | locus YDL035C, strain GPR1, hits give low values 0.984 | locus YDL040C, strain nat1, hits give low values 0.984 | locus YDL074C, strain BRE1, hits give low values 0.961 | locus YDL101C, strain DUN1, hits give low values 0.952 | locus YDL134C, strain PPH21, hits give low values 0.993 | locus YDL185W, strain tfp1, hits give low values 0.964 | locus YDL192W, strain arf1, hits give low values 0.983 | locus YDR001C, strain nth1, hits give low values 0.97 | locus YDR069C, strain doa4, hits give low values 0.968 | locus YDR101C, strain arx1, hits give low values 0.989 | locus YDR137W, strain rgp1, hits give low values 0.967 | locus YDR150W, strain NUM1, hits give low values 0.968 | locus YDR159W, strain sac3, hits give low values 0.968 | locus YDR162C, strain NBP2, hits give low values 0.968 | locus YDR195W, strain ref2 1 | locus YDR297W, strain sur2, hits give low values 0.967 | locus YDR318W, strain mcm21, hits give low values 0.996 | locus YDR334W, strain swr1, hits give low values 0.939 | locus YDR335W, strain msn5, hits give low values 0.975 | locus YDR388W, hits give low values 0.999 | locus YDR392W, strain spt3, hits give low values 0.929 | locus YDR502C, strain sam2, hits give low values 0.995 | locus YEL003W, strain gim4, hits give low values 0.981 | locus YEL037C, strain rad23, hits give low values 0.979 | locus YEL061C, strain CIN8 (second series), hits give low values 0.971 | locus YEL061C, strain CIN8, hits give low values 0.983 | locus YER002W, strain NOP16, hits give low values 1 | locus YER015W, strain faa2, hits give low values 0.979 | locus YER016W, strain bim1, hits give low values 0.984 | locus YER110C, hits give low values 0.985 | locus YER111C, strain swi4, hits give low values 0.978 | locus YER155C, strain BEM2 (second series), hits give low values 0.974 | locus YER155C, strain BEM2, hits give low values 0.995 | locus YER167W, strain BCK2, hits give low values 0.983 | locus YFR010W, strain ubp6, hits give low values 0.962 | locus YGL078C, strain dbp3, hits give low values 0.985 | locus YGL086W, strain mad1, hits give low values 0.987 | locus YGL167C, strain pmr1, hits give low values 0.96 | locus YGL173C, strain kem1, hits give low values 0.961 | locus YGL227W, strain vid30, hits give low values 0.971 | locus YGL240W, strain doc1, hits give low values 0.992 | locus YGL248W, strain PDE1, hits give low values 0.977 | locus YGL253W, strain hxk2, hits give low values 0.976 | locus YGR078C, strain PAC10, hits give low values 0.973 and 1 | locus YGR135W, strain pre9, hits give low values 0.981 | locus YGR229C, strain SMI1, hits give low values 0.994 and 1.02 | locus YGR252W, strain gcn5, hits give low values 1.05 | locus YHR013C, strain ard1, hits give low values 0.962 | locus YHR027C, strain rpn1, hits give low values 0.956 | locus YHR030C, strain SLT2, hits give low values 0.992 | locus YHR079C, strain IRE1 (second series), hits give low values 0.991 | locus YHR094C, strain hxt1, hits give low values 0.991 | locus YHR129C, strain ARP1, hits give low values 0.992 | locus YHR142W, strain chs7, hits give low values 0.91 | locus YHR200W, strain rpn10, hits give low values 0.989 | locus YIL066C, strain RNR3, hits give low values 0.986 | locus YIL073C, strain SPO22, hits give low values 1.01 | locus YIL125W, strain kgd1, hits give low values 0.992 | locus YIR030C, strain dcg1, hits give low values 0.981 | locus YJL092W, strain hpr5, hits give low values 0.975 | locus YJL095W, strain BCK1 (second series), hits give low values 0.973 | locus YJL095W, strain BCK1, hits give low values 1 | locus YJL115W, strain asf1, hits give low values 0.957 | locus YJL129C, strain trk1, hits give low values 1.01 | locus YJL134W, strain LCB3, hits give low values 0.977 | locus YJL154C, strain vps35, hits give low values 0.975 | locus YJL164C, strain tpk1, hits give low values 0.985 | locus YJL166W, strain qcr8, hits give low values 0.945 | locus YJL168C, strain set2, hits give low values 0.992 | locus YJL187C, strain SWE1 (second series), hits give low values 0.98 | locus YJL187C, strain SWE1, hits give low values 0.975 | locus YJR043C, strain POL32, hits give low values 1
